Measured values reported in ChEMBL document CHEMBL4513216, “Probing the Open Global Health Chemical Diversity Library for Multistage-Active Starting Points for Next-Generation Antimalarials” (ACS Infect Dis, 2020).
Screen size: about 69,000 compounds; about 8,600 (12%) showed an effect of 50% or more. Only a selection was taken, and strong results are over-represented in it overall.

What follows are compounds tested on Plasmodium berghei (assay: Screen against P. berghei liver stage (PbLuc), transformed with Luciferase, at 10uM). Details: tested at 10 uM.
Format: functional, HepG2

Point of comparison: `Cc1occc1C(=O)NCC(=O)N(C)CCCOc1ccc(F)cc1`, INHIBITION 26.7%. Against it:
- O=C(c1ccn(-c2cccc(Cl)c2)n1)N1CCN(CCO)CC1 — lower, -12.2%
- CS(=O)(=O)N1CCN(C(=O)c2cncs2)CC(C(N)=O)C1 (stereo unspecified) — lower, -0.8525%
- Cc1ccc(CN2CCC3(CC2)CC(c2cccnc2)C(=O)N3C)o1 (stereo unspecified) — higher, 55.4%
- Cc1noc(C)c1CN1CCC2(CC1)C(c1ccccc1)CC(=O)N2C (stereo unspecified) — higher, 42.1%
- Cc1ccc(CN2CCC3(CC2)C(c2ccccc2)CC(=O)N3C)o1 (stereo unspecified) — higher, 51.2%
- CN1C(=O)C(c2cccnc2)CC12CCN(CCO)CC2 (stereo unspecified) — lower, -7.24%
- CN1C(=O)CC(c2ccccc2)C12CCN(CCO)CC2 (stereo unspecified) — lower, -63.9%
- Cc1cccc(CN2CCC3(CC2)CC(c2cccnc2)C(=O)N3C)n1 (stereo unspecified) — lower, 20.6%
- Cc1nc(C2CCCN2C(=O)Cc2cccc(F)c2)nc(O)c1C (stereo unspecified) — lower, 11.1%
- O=C(Cc1ccsc1)N1CCCC2(COCCN(CC3CC3)C2)C1 (stereo unspecified) — lower, -14.3%
- COCCNC(=O)Cn1cc(NC(=O)c2cc(Cl)c(Cl)n2C)cn1 — lower, 12.9%
- Cc1cc(C)n(CC2CN(CC(=O)NCc3cccs3)CCO2)n1 (stereo unspecified) — lower, 18.933%
- Cc1ccccc1N1CC(C)N(Cc2ccc(C)c(F)c2F)CC1=O (stereo unspecified) — lower, -8.92%
- CCc1nccn1CCC(=O)N1C[C@@H]2CC[C@H]1CN(C(=O)N(C)C)C2 — higher, 50.2%
- CCc1nccn1CCC(=O)N1CCN(c2ccccc2C)CC1C (stereo unspecified) — higher, 66.7%
- Cc1ccccc1N1CCN(C(=O)CCc2nncn2C)C(C)C1 (stereo unspecified) — lower, 8.38%
- CCc1nccn1CC(=O)N1C[C@@H]2CC[C@H]1CN(S(=O)(=O)N(C)C)C2 — lower, 17%
- Cc1ccccc1N1CC(C)N(C(=O)CCn2cccn2)CC1=O (stereo unspecified) — higher, 64.5%
- CCc1nccn1CC(=O)N1C[C@@H]2CC[C@H]1CN(C(=O)N(C)C)C2 — lower, -19.7%
- CCc1nccn1CCC(=O)N1CC(=O)N(c2ccccc2C)CC1C (stereo unspecified) — higher, 49.9%
- COc1cccc(CN2CC(=O)N(c3ccccc3C)CC2C)c1OC (stereo unspecified) — lower, 17.8%
- COCCn1ccnc1C1CCN(C(=O)CSc2nnc(C)o2)CC1 — lower, 7.24%
- COc1ncccc1CNC(=O)c1c(C)oc(C)c1C — lower, 5.1%
- CNC(=O)c1ccc(C2CN(CC(=O)N(C)C)CCO2)nc1 (stereo unspecified) — lower, -3.94%
- c1cncc(OCC2CC3(CCN(CC4CC4)CC3)CO2)c1 (stereo unspecified) — lower, 13.7%
- COc1ccc(C)nc1NC(=O)Cc1c(C)nn(C)c1C — higher, 41.6%
- COCC[C@]1(O)CCN(CC(=O)NCc2ccccc2C)C[C@H]1C — higher, 46.3%
- O=C(Cc1ccccn1)NCC1OCCc2cn(CC3CC3)nc21 (stereo unspecified) — lower, 3.25%
- CCOc1ncccc1CNS(=O)(=O)N1CCOCC1 — lower, -8.28%
- Cc1ccc(Oc2ncccc2CNS(=O)(=O)N2CCOCC2)cn1 — higher, 70.1%
- O=S(=O)(NCc1cccnc1OC1CCCC1)N1CCOCC1 — lower, 16.3%
- O=c1cc(Cn2cncn2)nc2n1CCCN(CCN1CCCC1)C2 — lower, 16.6%
- Cc1cc(C)n(C2CN(CC(O)c3ccc(C(F)(F)F)cc3)C2)n1 (stereo unspecified) — lower, -24.2%
- Cn1ccnc1CN1CCCC(Cc2ccnc3ccncc23)CC1 (stereo unspecified) — higher, 29.3%
- c1cc2nccc(CC3CCCN(Cc4c[nH]cn4)CC3)c2cn1 (stereo unspecified) — higher, 75.3%
- c1cc2nccc(CC3CCCN(Cc4ncc[nH]4)CC3)c2cn1 (stereo unspecified) — higher, 32.4%
- CC(C)c1ccc(OCC(=O)N(C)C)cc1 — lower, -11.2%
- CC(C)n1c(=O)[nH]c2cn(-c3ccccc3)c(=O)n21 — lower, 6.32%
- CCNC(=O)C1(Cc2cc(-c3ccc(C)cc3)no2)CCCN(C)C1 (stereo unspecified) — lower, 23%
- COc1ccc(-c2nnc([C@H]3CCN(C4CCC4)C3)o2)cc1 — higher, 57.8%
- c1ccc(-c2nnc([C@H]3CCN(C4CCOCC4)C3)o2)cc1 — lower, 18.4%
- Cc1ccc(-c2nnc([C@H]3CCN(C4CCC4)C3)o2)cc1 — lower, 4.07%
- c1ccc(-c2nnc([C@H]3CCN(C4CCC4)C3)o2)cc1 — higher, 46.4%
- c1cc(-c2nnc([C@H]3CCN(C4CCOCC4)C3)o2)ccn1 — higher, 54%
- c1cc(-c2nnc([C@H]3CCN(C4CCCCC4)C3)o2)ccn1 — lower, -5.77%
- O=C(NCCc1ccccn1)[C@@]12CCO[C@@H]1CCN(c1ncccn1)C2 — higher, 34.6%
- CCc1ncc2c(n1)CN(CC(=O)Nc1cccnc1)CC2 — lower, 19.4%
- CSc1ccc(NC(=O)Cn2cc(NC(C)=O)cn2)cc1 — higher, 33.7%
- CCOC(=O)[C@H]1[C@@H](O)C(=O)N(C)C12CCN(C(=O)OC)CC2 — higher, 29.8%
- Cn1ccc(CN2CCC(CC(=O)NC3CCCC3)CC2)cc1=O — higher, 27.2%
- COc1cc(CNC(=O)COC2CCCCC2)ccc1O — lower, 26.5%
- Cc1noc([C@@H]2C[C@H]3OCC[C@H]3N(S(=O)(=O)c3ccccc3)C2)n1 — lower, -5.08%
- Cc1ccccc1C(NC(=O)CNC(=O)c1ccoc1C)C(C)C (stereo unspecified) — lower, -68.2%
- Cc1occc1C(=O)NCC(=O)NCCOc1cccc(Cl)c1 — lower, -10.6%
- Cc1occc1C(=O)NCC(=O)N(C)CCCOc1ccccc1 — higher, 61%
- Cc1occc1C(=O)NCC(=O)NCCOc1ccc2c(c1)CCC2 — higher, 42.3%
- Cc1occc1C(=O)NCC(=O)NCCCOc1ccc(F)cc1 — higher, 54.5%
- O=C1CC(c2ccc(C(F)(F)F)cc2)c2c(n3ccsc3nc2=O)N1 (stereo unspecified) — lower, 17%
- COc1nsc2nc(C3CCCN3c3ncccn3)ccc12 (stereo unspecified) — lower, 25.49%
- Cc1ccc(C(=O)NCC(C)CN2CCCC2=O)c(=O)[nH]1 (stereo unspecified) — higher, 37.1%
- Cc1ccc(C(=O)NCC(C)Cn2ccnc2C)c(=O)[nH]1 (stereo unspecified) — higher, 55.5%
- Cc1ccc(C(=O)NCCCn2cccn2)c(=O)[nH]1 — lower, -1.98%
- Cc1ccc(C(=O)NC(C)Cn2cccn2)c(=O)[nH]1 (stereo unspecified) — higher, 42.6%
- Cc1ccc(C(=O)NCC(O)c2ccc(Cl)s2)c(=O)[nH]1 (stereo unspecified) — higher, 37.2%
- Cc1ccc(C(=O)NCC(C)Cn2cccn2)c(=O)[nH]1 (stereo unspecified) — higher, 58.5%
- Cc1cnc(C(=O)N2C[C@@H]3CC[C@H]2CN(Cc2cscn2)C3)[nH]1 — higher, 42.1%
- COc1cccc(CN2CCN(c3cccc(C(C)C)n3)CC2)c1F — lower, -26.1%
- Cc1ccc(F)cc1NC(=O)c1[nH]ncc1Br — lower, 11.7%
- CCS(=O)(=O)N(C)CC(=O)Nc1ccc(Br)cn1 — lower, 6.81%
- COCC(C)NS(=O)(=O)c1ccc(Br)cn1 (stereo unspecified) — higher, 56%
- C[C@H](CCO)NS(=O)(=O)c1ccc(Br)cn1 — lower, 21.7%
- CCC(CCO)NS(=O)(=O)c1ccc(Br)cn1 (stereo unspecified) — higher, 65.4%
- CS(=O)(=O)CCOCCNc1ccc(Br)cn1 — lower, -3.08%
- COCC(C)NC(=O)c1cncc(Br)c1 (stereo unspecified) — lower, -26.4%
- CCN(C(=O)c1nc2c(s1)CCCN2C(C)=O)C(C)C — lower, 5.68%
- O=C(c1cccc2c1OCCO2)N1CCCC1c1noc(C2CC2)n1 (stereo unspecified) — lower, 2.3%
- COCCC(=O)N1CCC2(COCc3cnc(NCC4CC4)nc32)C1 (stereo unspecified) — higher, 61.5%
- COCC(=O)N1CCC2(COCc3cnc(NCc4ccco4)nc32)C1 (stereo unspecified) — lower, 24.3%
- COCCC(=O)N1CCC2(COCc3c(C)nc(NCC4CC4)nc32)C1 (stereo unspecified) — higher, 33%
- COCCC(=O)N1CCC2(COCc3cnc(-c4ccccc4)nc32)C1 (stereo unspecified) — lower, 16.5%
- COCCC(=O)N1CCC2(COCc3cnc(N(C)C)nc32)C1 (stereo unspecified) — higher, 53.2%
- COCCC(=O)N1CCC2(COCc3cnc(-c4cccnc4)nc32)C1 (stereo unspecified) — higher, 33.1%
- Cc1cccc(CNC(=O)CCc2c(C)nc3cc(O)nn3c2C)n1 — higher, 33.3%
- CC(CN1CCOCC1)NC(=O)NCc1ccoc1 (stereo unspecified) — lower, -7.36%
- Cc1nc(NCCN2CCCC2=O)cc(C2CN(C)CCO2)n1 (stereo unspecified) — lower, -17.9%
- CC(NC(=O)NCCCn1cncn1)c1ccc(C(F)(F)F)cc1 (stereo unspecified) — lower, -16.88%
- Cc1ccc(S(=O)(=O)N2C[C@H]3C[C@H](NC(=O)c4ccn(C)n4)[C@H]3C2)cc1 — higher, 38.7%
- Cc1ccc(S(=O)(=O)N2C[C@H]3C[C@H](NC(=O)c4cc(C)no4)[C@H]3C2)cc1 — lower, 5.11%
- Cc1ccc(S(=O)(=O)N2C[C@@H]3C[C@@H](NC(=O)C(C)(C)C)[C@@H]3C2)cc1 — higher, 44.9%
- Cc1ccc(S(=O)(=O)N2C[C@H]3C[C@H](NC(=O)c4cnn(C)c4)[C@H]3C2)cc1 — higher, 78.5%
- Cc1ccc(S(=O)(=O)N2C[C@H]3C[C@H](NC(=O)C(C)C)[C@H]3C2)cc1 — lower, 19.6%
- Cc1ccc(S(=O)(=O)N2C[C@H]3C[C@H](NC(=O)c4ccnn4C)[C@H]3C2)cc1 — higher, 77.9%
- CC1(C)CN=C(N2CCN(CC3CCCCO3)CC2)S1 (stereo unspecified) — higher, 27.6%
- COCC1COCCC12CCN(Cc1cccs1)CC2 (stereo unspecified) — lower, 23.6%
- COCCN1C(=O)C[C@H]2[C@H]1CCN2C(=O)c1ccc[nH]1 — lower, 26.3%
- CCN1CCN(Cc2nc(CCc3ccccc3)n[nH]2)CC1 — higher, 56.5%
- c1ccc(CCc2n[nH]c(CCN3CCCCC3)n2)cc1 — higher, 38.5%
- CCN1CCN(Cc2nc(Cc3ccccc3)n[nH]2)CC1 — lower, -7.17%
- CCOCc1cc(CNC2CCCc3c2cnn3CC)ccc1OC (stereo unspecified) — higher, 33.8%
- Cc1nc2sccn2c1CN(CCCN(C)C)Cc1ccco1 — higher, 33.5%
- CC(CO)NC(=O)c1ccc(NCc2cc(C#N)ccc2F)cc1 (stereo unspecified) — higher, 26.8%
- Cc1nc[nH]c1CN1C[C@H]2CC[C@@H](C1)N(C(=O)CCNS(C)(=O)=O)C2 — higher, 26.8%
- Cc1cc(CN2C[C@@H]3CC[C@H]2CN(Cc2[nH]cnc2C)C3)on1 — higher, 62.1%
- Cc1ccc(CN2C[C@@H]3CC[C@H]2CN(Cc2[nH]cnc2C)C3)o1 — lower, 24.9%
- Cc1nc[nH]c1CN1C[C@H]2CC[C@@H](C1)N(C(=O)CCc1cnn(C)c1)C2 — higher, 40.1%
- Cc1nc[nH]c1CN1C[C@H]2CC[C@@H](C1)N(C(=O)c1cnn(C)c1)C2 — lower, 10.7%
- CSCCCN1C[C@@H]2CC[C@H]1CN(Cc1[nH]cnc1C)C2 — higher, 45.8%
- CSc1ccccc1CN1C[C@@H]2CC[C@H]1CN(Cc1[nH]cnc1C)C2 — higher, 60.3%
- Cc1nc[nH]c1CN1C[C@H]2CC[C@@H](C1)N(C(=O)CCc1cccnc1)C2 — lower, 8.38%
- Cc1cccc(CN2C[C@@H]3CC[C@H]2CN(Cc2[nH]cnc2C)C3)n1 — higher, 58.5%
